Reference: PubChem BioAssay (NCATS)
Results filed as inconclusive are left out. The source made the active and inactive calls. The call rests on the fitted dose curve.

Experiments:
[1] = Primary qHTS for inhibitors of SARS-S pseudo-typed particle cell entry (AID 1479145); further: nearly all actives have a fitted effect of over 45% in size
[2] = Primary qHTS for Huh7 cytotoxicity: counterscreen for inhibitors of MERS-S pseudotyped particle cell entry (AID 1479147)
[3] = Primary qHTS for inhibitors of MERS-S pseudo-typed particle cell entry (AID 1479149); further: nearly all actives have a fitted effect of over 60% in size
[4] = Primary qHTS for Vero E6 cytotoxicity: counterscreen for inhibitors of SARS-S pseudo-typed particle cell entry (AID 1479150)

Measured: Potency

CC(=O)OC(C)C[N+](C)(C)C (stereo not drawn)
inactive: all assays above

O=S(=O)(O)c1ccc2nc(-c3ccccc3)[nH]c2c1
inactive: all assays above

Cc1c(Nc2ncccc2C(=O)O)cccc1C(F)(F)F
inactive: all assays above

CCN(CC)C(=O)/C(C#N)=C/c1cc(O)c(O)c([N+](=O)[O-])c1
inactive: all assays above

CC1(C)O[C@@H]2C[C@H]3[C@@H]4CCC5=CC(=O)C=C[C@]5(C)[C@@]4(F)[C@@H](O)C[C@]3(C)[C@]2(C(=O)CO)O1
inactive: all assays above

CO[C@@]1(NC(=O)CSCC#N)C(=O)N2C(C(=O)O)=C(CSc3nnnn3C)CS[C@@H]21
inactive: all assays above

CC(=O)Oc1cccc(O)c1
inactive: all assays above

COc1ccc2cccc(CCNC(C)=O)c2c1
inactive: all assays above

O=C(Oc1ccccc1C(=O)O)c1ccccc1O
inactive: all assays above

CCN1CCCC1CNC(=O)c1cc(S(=O)(=O)CC)c(N)cc1OC (stereo not drawn)
inactive: all assays above

NS(=O)(=O)c1cc(C(=O)O)cc(N2CCCC2)c1Oc1ccccc1
inactive: all assays above

c1ccc2c(CC3=NCCN3)cccc2c1
inactive: all assays above

CNC(=O)c1c(I)c(NC(C)=O)c(I)c(C(=O)O)c1I
inactive: all assays above

Nc1ccc(S(=O)(=O)Nc2ccnn2-c2ccccc2)cc1
inactive: all assays above

CCCCC(=O)OCC(=O)[C@H]1[C@H](C)C[C@H]2[C@@H]3C[C@H](F)C4=CC(=O)C=C[C@]4(C)[C@@]3(F)[C@@H](O)C[C@@]21C
inactive: all assays above

CN(C)CCOC(=O)C(c1ccccc1)C1(O)CCCC1 (stereo not drawn)
inactive: all assays above

CCCCC(O)/C=C(C)/C=C/C=C/C(=O)N1CCCC1=O (stereo not drawn)
inactive: all assays above
